High-throughput results (PubChem BioAssay)
aSyn 5UTR inh = 5' untranslated region of α-synuclein, MLPCN primary screen | inhibition, % (tested at 7.5 µM) | 300,000 tested, 0.82% active | alpha-synuclein 5'UTR reporter, inhibitor activity; in the data active means inhibition above about 60%;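 further: H4 neuroglioblastoma cells stably carrying SNCA 5'UTR luciferase fusion; 0% = DMSO wells and 100% = positive control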
Jurkat NFkB inh = inhibitors of the PMA/ionomycin-induced NF-kB reporter in Jurkat cells; 330,000 tested, 0.53% active; inhibition, % at 4 µM; PMA/ionomycin-induced NF-kB luciferase reporter, luminescence; in the data active means inhibition above about 50%
Gli-Sufu antag = blocks Gli-Sufu signaling in a luciferase reporter; 340,000 tested, 0.74% active; Sufu-KO-LIGHT fibroblasts, Gli luciferase reporter luminescence; inhibition, % at 5 µM;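 active means inhibition above about 55%, limit read from the data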;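 further: 0% = DMSO-treated cells and 100% = wells with medium but no cells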
697 NFkB inh = lowers PMA/ionomycin-induced NF-kB signal in 697 B cells. 697 B-cell NF-kB luciferase reporter, 16 h. inhibition, % at 4 µM. 330,000 tested, 0.33% active. AID 435022; in the data active means inhibition above about 35%
KLF5 inh = inhibitors of KLF5 expression | DLD-1 KLF5 promoter-luciferase reporter, luminescence | inhibition, % at 5 µM | 290,000 tested, 0.23% active;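 active means inhibition above a per-plate limit of that plate's mean compound inhibition plus 3 SD, cut at about 60% in these data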;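 further: 0% = DMSO wells and 100% = LY294002 at 200 µM; higher means less KLF5 promoter-driven luciferase light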
Mdm2-MdmX inh = disrupts the human Mdm2-MdmX interaction; O15151+Q00987; SaOS-2 split-luciferase Mdm2/MdmX complementation, luminescence; inhibition, % at 8 µM; 330,000 tested, 3% active; AID 485346;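 active means inhibition of at least 50% at 8 µM in the primary screen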
Target sequence (O15151 whole entry, looked up): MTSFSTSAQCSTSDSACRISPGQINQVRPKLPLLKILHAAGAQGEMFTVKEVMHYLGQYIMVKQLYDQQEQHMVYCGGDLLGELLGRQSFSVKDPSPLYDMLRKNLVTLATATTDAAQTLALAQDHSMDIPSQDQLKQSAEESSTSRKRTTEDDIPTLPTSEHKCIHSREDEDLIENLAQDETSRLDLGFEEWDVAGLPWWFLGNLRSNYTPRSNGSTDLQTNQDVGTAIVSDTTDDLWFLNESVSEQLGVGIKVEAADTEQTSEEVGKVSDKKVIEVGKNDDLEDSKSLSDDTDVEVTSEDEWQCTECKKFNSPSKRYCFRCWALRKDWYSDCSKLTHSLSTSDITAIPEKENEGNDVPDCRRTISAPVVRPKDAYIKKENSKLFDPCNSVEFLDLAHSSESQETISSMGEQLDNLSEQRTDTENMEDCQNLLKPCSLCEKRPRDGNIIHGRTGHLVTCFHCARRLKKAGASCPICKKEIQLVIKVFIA
Target sequence (Q00987 whole entry, looked up): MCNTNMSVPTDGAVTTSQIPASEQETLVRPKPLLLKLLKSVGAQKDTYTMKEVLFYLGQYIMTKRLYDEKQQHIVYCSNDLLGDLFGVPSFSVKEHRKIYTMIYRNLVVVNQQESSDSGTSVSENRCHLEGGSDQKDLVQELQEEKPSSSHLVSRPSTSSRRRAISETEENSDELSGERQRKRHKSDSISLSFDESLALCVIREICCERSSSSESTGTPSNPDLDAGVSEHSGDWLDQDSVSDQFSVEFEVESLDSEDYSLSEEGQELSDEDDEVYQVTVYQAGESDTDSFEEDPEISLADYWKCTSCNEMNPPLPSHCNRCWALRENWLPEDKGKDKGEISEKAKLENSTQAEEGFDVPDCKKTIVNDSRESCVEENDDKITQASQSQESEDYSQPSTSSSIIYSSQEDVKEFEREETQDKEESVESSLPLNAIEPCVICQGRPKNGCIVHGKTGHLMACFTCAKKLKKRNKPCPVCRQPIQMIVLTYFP
Gli-Sufu confirm = confirmation of Gli-SUFU pathway antagonists; inhibition, % at 5 µM; shares compounds with Gli-Sufu antag; Sufu-KO-LIGHT cells, Gli luciferase reporter, luminescence; 2,500 tested, 40% active;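 active means mean inhibition at 5 µM reaching about 45%, limit read from the data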;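 further: plate controls were DMSO-treated cells for no effect and wells lacking cells for full effect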
Gli cytotox = cytotoxic in Gli-SUFU antagonist counter-screen; shares compounds with Gli-Sufu antag; Sufu-KO-LIGHT cells cytotoxicity, ATP luminescence; cytotoxicity, % at 5 µM; 2,500 tested, 32% active; AID 651994;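 active means mean cytotoxicity at 5 µM above about 25%, limit read from the data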;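 further: cells exposed to compound overnight for roughly 16 to 18 hours; plate controls were DMSO wells with cells for no effect and medium without cells for full effect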
Wnt3a cs = inhibits Wnt3a reporter, counter-screen for Gli-SUFU antagonists | shares compounds with Gli-Sufu antag | Wnt-LIGHT cells, Wnt3a-driven luciferase reporter, luminescence | inhibition, % at 6.25 µM | 2,500 tested, 20% active | AID 651995;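 active means mean inhibition above about 25%, limit read from the data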
* = called active by the depositor; x = no result given. Compounds with a hit are over-represented: about 4.1% of the library has one in this group of screens.

SMILES	aSyn 5UTR inh	Jurkat NFkB inh	Gli-Sufu antag	697 NFkB inh	KLF5 inh	Mdm2-MdmX inh	Gli-Sufu confirm	Gli cytotox	Wnt3a cs
Cc1nc2ccccc2cc1OCc1ccccc1	-45.8	18.6	26.1	-40.8	11.0	8.5	x	x	x
NNC(=O)c1csc(COc2cc(Cl)cc(Cl)c2)n1	-18.5	11.9	-1.0	-5.0	-18.2	28.4	x	x	x
O=C(CSc1nc(C2CC2)nc2c1cnn2-c1ccccc1)Nc1c[nH]c(=O)[nH]c1=O	30.7	7.3	98.8*	-4.1	-18.3	15.2	30.3	2.1	16.9
Cc1ccc(Cl)cc1N1CCN(C(=O)CSc2nnc3n2C(C)(C)Cc2ccccc2-3)CC1	30.1	28.9	60.6*	-5.2	3.1	46.8	60.2*	19.7	8.0
COc1ccccc1CNC(=O)[C@H](C)N1C(=O)N2CCc3c([nH]c4ccccc34)[C@@]2(C)C1=O	12.8	11.2	65.9*	2.3	-10.2	28.2	34.1	5.4	1.8
COc1ccc(S(=O)(=O)n2cccc2)cc1	-4.9	5.5	1.2	0.6	x	-6.9	x	x	x
CCN1CCN(CCCNC(=O)c2ccc(NC(=O)C3=C(C)OCCS3)cc2)CC1	19.9	-0.3	-10.9	5.4	-27.7	15.9	x	x	x
CCC(C)(C)NC(=O)C(c1ccccc1Cl)N(C(=O)CCC(=O)Nc1cc(C)on1)c1ccc(NC(C)=O)cc1 (centres undefined)	2.8	-17.3	54.1	4.7	12.9	14.5	9.8	28.3*	-19.1
Cc1ccc(NC(=O)c2ccccc2F)nc1	-87.7	-109.7	99.5*	-82.0	-112.4	-41.8	-54.7	14.0	6.8
O=C(CSCc1ccc(Cl)cc1Cl)Nc1ccc(O)cc1C(=O)O	-1.3	-2.8	-2.6	8.6	-30.1	20.1	x	x	x
COC(=O)C(C)NC(=O)c1cn(-c2ccccc2OC)c(=O)c2ccccc12 (centres undefined)	13.7	13.5	0.0	12.6	-28.7	14.1	x	x	x
CCOc1cc(CNCC(C)C)cc(Cl)c1OCc1ccccc1	5.2	5.1	20.4	4.8	0.2	5.9	x	x	x
CCC1(c2ccccc2)NC(=O)N(CC(=O)NCc2ccc(C)cc2)C1=O (centres undefined)	28.9	13.6	9.8	23.0	-22.1	29.5	x	x	x
Cc1csc(SC(C)c2nc3scc(-c4ccccc4)c3c(=O)[nH]2)n1 (centres undefined)	7.4	11.6	6.2	-5.5	-3.7	7.3	x	x	x
C[C@H]1CN=C(N(C)C)N1CC1CCC(C(C)(C)C)CC1 (some centres undefined)	x	-0.2	48.3	7.1	x	32.6	x	x	x
O=C(O)Cn1cccc1C(=O)c1ccccc1	x	-10.4	95.9*	18.9	-7.8	6.2	9.2	3.6	-14.5
O=C(N/N=C/c1ccncc1)C12CC3CC(CC(C3)C1)C2	12.9	-2.1	57.6*	7.0	1.8	-23.2	20.8	6.0	-18.4
COc1cccc(CNC(=O)CCSCc2ccccc2F)c1	12.6	-4.0	7.8	-13.0	-15.0	-2.5	x	x	x
COc1ccc(CN2CCNC(=O)C2CC(=O)N(C)CCCN2CCOCC2)cc1C (centres undefined)	12.7	8.7	4.2	4.2	-9.4	-2.5	x	x	x
COc1ccc(-c2cc(C(F)(F)F)c(C#N)c(SCC(=O)O)n2)cc1OC	-40.1	1.3	x	17.9	24.2	9.8	x	x	x
CN(C)c1nc(Cl)nc2c1nc(Cl)n2C1CCCCO1 (centres undefined)	x	x	-7.3	x	x	x	x	x	x
CC1(C)Cc2cccc(OCC(=O)NCc3cccs3)c2O1	8.3	6.2	-0.6	-5.0	x	14.1	x	x	x
O=C(Cn1cnc([N+](=O)[O-])n1)c1ccccc1	2.9	-1.2	24.0	2.2	-28.0	-3.7	x	x	x
CC(C)(C)c1ccc(C(=O)Nc2cccc3c(=O)[nH][nH]c(=O)c23)cc1	-68.1	x	15.8	x	17.3	x	x	x	x
Cc1ccccc1COC(=O)CNC(=O)c1sc2ccccc2c1Cl	-1.6	3.9	65.0*	6.9	x	5.7	20.6	10.2	-0.5
O=c1c2cc(Cl)cc(Cl)c2nc2n1CCC2	11.7	-1.3	-4.3	4.6	-30.0	6.3	x	x	x
